# Measured values: ChEMBL document CHEMBL1961873, “Compounds: GSK PKIS; Assays: Nanosyn kinase panel” (2012)
# Target: Protein kinase C alpha type (Homo sapiens) (UniProt P17252)
# Settings: at 1 µM
# 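Note: reported value is the mean inhibition, measured within the GSK PKIS screening panel.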
row,SMILES,inhibition [%]
1,CN(C)CCCn1c(-c2nonc2N)nc2cnccc21,3.62
2,CN(c1ccc(NC(=O)Nc2ccc(OC(F)(F)F)cc2)cc1)c1ccnc(Nc2cccc(S(N)(=O)=O)c2)n1,0.85
3,O=C(Nc1ccc(Oc2ccc3[nH]c(NC(=O)c4ccco4)nc3c2)cc1)Nc1cc(C(F)(F)F)ccc1F,-2.22
4,c1ccc(Cc2nc3ccc(Nc4ncnc5ccccc45)cc3[nH]2)cc1,4.52
5,C[C@@H](Oc1cc(-n2cnc3ccc(OCC4CCN(C)CC4)cc32)sc1C(N)=O)c1ccccc1C(F)(F)F,9.63
6,Nc1nccc(-c2c(-c3ccc(F)cc3)nn3cc(C(F)(F)F)ccc23)n1,1.25
7,NC(=O)c1cccc(Nc2nccc(Nc3cccc(F)c3)n2)c1,4.54
8,Nc1nccc(C#Cc2cncnc2Nc2ccc(OCc3cccc(F)c3)c(Cl)c2)n1,1.81
9,NC(=O)c1sc(-n2cnc3ccccc32)cc1OCc1ccccc1Br,2.92
10,CN(C)c1cc2c(Nc3ccc4c(cnn4Cc4ccccc4)c3)ncnc2cn1,0.82
11,NS(=O)(=O)c1ccc(-c2cc3ccncc3cc2OCc2ccccc2)cc1,1.77
12,Nc1ccc(C#Cc2cncnc2Nc2ccc(OCc3cccc(F)c3)c(Cl)c2)cc1,1.03
13,FC(F)(F)c1ccc(-c2nn3ncccc3c2-c2ccnc(Nc3ccc4c(c3)OCCO4)n2)cc1,1.28
14,Cc1cc(-c2ccccn2)cc(C)c1/C=C/c1cncc(-c2nn[nH]n2)c1,3.52
15,CCn1c(-c2nonc2N)nc2c(C#CC(C)(C)O)nc(OCCNC)cc21,3.55
16,Oc1cccc(-c2nc(-c3ccccc3)[nH]c2-c2ccncc2)c1,3.01
17,C[C@@H](Oc1cc(-n2cnc3ccc(OC[C@@H](O)CO)cc32)sc1C(N)=O)c1ccccc1Cl,3.02

row,SMILES,inhibition [%]
1,OCc1ccc(-c2nc(-c3ccccn3)c(-c3ccc4c(c3)OCO4)[nH]2)cc1,2.06
2,Cc1ccc(NC(=O)CC2CC2)cc1-c1ccc(C(=O)NCC2CC2)cc1,1.96
3,COc1ccc(-c2nn3ncccc3c2-c2ccnc(Nc3cccc(C(F)(F)F)c3)n2)cc1,1.31
4,Cc1ccc2c(c1)/C(=N/Nc1ccc(S(N)(=O)=O)cc1)C(=O)N2,-0.36
5,COc1cc(/C=N/Nc2ncnc3c2cnn3C(C)C)ccc1O,2.74
6,NS(=O)(=O)c1ccc(NC=C2C(=O)Nc3ccc4ncsc4c32)cc1,8.8
7,COc1cc(Nc2nccc(-c3cnn4ncccc34)n2)cc(OC)c1,64
8,CCS(=O)(=O)c1ccc(OC)c(Nc2nccc(N(C)c3ccc4c(C)n[nH]c4c3)n2)c1,1.48
9,Cc1ccc(Nc2ccnc(Nc3cccc(C(N)=O)c3)n2)cc1O,8.24
10,CS(=O)(=O)Nc1cccc(-c2ccc3c(NC(=O)C4CC4)n[nH]c3c2)c1,1.61
11,NS(=O)(=O)c1ccc(Nc2cc(-c3cccc(O)c3)n[nH]2)cc1,1.85
12,COC(=O)c1cncc(/C=C/c2c(C)cc(O)cc2C)c1,1.39
13,COc1cc2ncnc(Nc3ccc(C)c(O)c3)c2cc1OC,3.24
14,COC(=O)Nc1nc2cc(Oc3ccc(NC(=O)Nc4cccc(Br)c4)cc3)ccc2[nH]1,1.61
15,[O-][S+]1CCN(Cc2ccc(-c3ccc4ncnc(Nc5ccc(OCc6ccccc6)c(Cl)c5)c4c3)o2)CC1,0.88
16,COc1cc2ncn(-c3cc(OCc4ccccc4S(C)(=O)=O)c(C#N)s3)c2cc1OC,2.72
